Data reported in PubChem BioAssay (NCATS).
“And” between values parts separate entries of the source, which are not always exact repeats. Equal values may be shown once. Inconclusive results are not listed. The source made the active and inactive calls. Calls follow the shape of the dose curve; as a rule, active = well fitted curve in the direction sought with a large enough effect; inconclusive = small, poorly fitted or top-dose-only effect, or another doubt; inactive = no such curve, though single readings can be large; an effect the other way counts as inactive or inconclusive.

Columns and labels:
[1] = target: Cellular tumor antigen p53 (Homo sapiens) (UniProt P04637); test: Primary qHTS for small molecule compounds that upregulate eGFP-tagged delta133p53alpha (in N-terminal) cells. (AID 2060322); conditions: NCI-H358 eGFP-delta133p53alpha fluorescence, 24 h; activation: stronger effect = higher value;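 also: cells pre-induced with doxycycline then dosed without doxycycline; series mostly up to about 56 µM; 0% = DMSO vehicle and 100% = reference activator; nearly all actives have a fitted effect of over 75% in size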
Cellular tumor antigen p53 (Homo sapiens), sequence (P04637 whole entry, looked up): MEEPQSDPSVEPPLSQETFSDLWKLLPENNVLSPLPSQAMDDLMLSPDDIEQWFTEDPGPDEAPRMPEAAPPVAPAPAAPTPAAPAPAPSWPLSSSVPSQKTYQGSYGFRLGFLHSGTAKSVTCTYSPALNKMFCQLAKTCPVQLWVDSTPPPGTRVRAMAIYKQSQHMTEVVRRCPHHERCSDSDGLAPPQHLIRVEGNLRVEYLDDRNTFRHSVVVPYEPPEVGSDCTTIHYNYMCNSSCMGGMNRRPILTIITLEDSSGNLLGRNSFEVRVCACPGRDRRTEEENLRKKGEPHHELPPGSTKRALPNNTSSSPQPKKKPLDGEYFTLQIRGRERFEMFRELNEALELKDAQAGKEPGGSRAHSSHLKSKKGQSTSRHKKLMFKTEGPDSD
Procedure, shortened: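 NCI-H358 cells pre-induced 24 h with 10 ng/ml doxycycline for eGFP-delta133p53alpha, plated dox-free and exposed 24 h at 37C to titrated compounds. Fixed, Hoechst-stained; gated GFP peak intensity by laser scanning cytometry, normalized to DMSO (0%) and 57.5 uM 5-azacytidine (100%).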

[2] = target: Aldehyde dehydrogenase, mitochondrial (Homo sapiens) (UniProt P05091); test: qHTS for Inhibitors of the Aldehyde Dehydrogenase Family (ALDH2) Primary screen (AID 2061308);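 also: plate controls were vehicle for no effect and reference inhibitor for full effect; nearly all actives have a fitted effect of over 55% in size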
[3] = target: Retinaldehyde dehydrogenase 3 (Homo sapiens) (UniProt P47895); test: qHTS for Inhibitors of the Aldehyde Dehydrogenase Family (ALDH1A3) Validation screen (AID 2061312); also: % is scaled to controls: 0 for no effect and ±100 for the full control effect; nearly all actives have a fitted effect of over 45% in size
[4] = target: Retinaldehyde dehydrogenase 3 (Homo sapiens) (UniProt P47895); test: qHTS for Inhibitors of the Aldehyde Dehydrogenase Family (ALDH1A3) Primary screen (AID 2061315);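 also: plate controls were DMSO vehicle for no effect and reference inhibitor for full effect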

O=C(NCC1(N2CCN(c3ccccc3)CC2)CCOCC1)c1cccnc1Sc1ccccc1
inactive: activation [1] -3.34% | Potency [2] | Potency [3] | Potency [4]

CON(C)C(=O)[C@H](O)[C@H](Cc1ccccc1)NC(=O)c1cc2cc(Cl)ccc2[nH]1
inactive: activation [1] -8.59% | Potency [2] | Potency [3] | Potency [4]

COc1ccccc1N1CCN(CC(C(=O)NC(C)(C)C)c2ccccc2)CC1 (configuration not stated)
inactive: activation [1] -12.4% | Potency [2] | Potency [3] | Potency [4]

CN(C)CCc1c[nH]c2ccc(C[C@H]3COC(=O)N3)cc12
inactive: activation [1] -0.837% and -21.4% and -11.5% | Potency [2] | Potency [3] | Potency [4]

CCn1c(=O)n([C@H]2CCCN(c3nccc(-c4cc5ccccc5o4)n3)C2)c2ccccc21
inactive: activation [1] -7.16% | Potency [2] | Potency [3] | Potency [4]

O=C(NCCN1CCN(c2cccc3c2OCCO3)CC1)c1ccc(F)cc1
inactive: activation [1] -9.07% | Potency [2] | Potency [3] | Potency [4]

C#CCN(Cc1cc2c(=O)n(C)c(CN3CCN(C)CC3)nc2cc1Cl)c1ccc(C(=O)NCc2cccnc2)cc1
inactive: activation [1] 0.955% | Potency [2] | Potency [3] | Potency [4]

NC(=O)c1cccc2cn(-c3ccc(C4CCCNC4)cc3)nc12 (configuration not stated)
inactive: activation [1] 26.7% | Potency [2] | Potency [3] | Potency [4]

O=C1COc2nccc(-c3ccccc3F)c2CN1Cc1cc(C(F)(F)F)cc(C(F)(F)F)c1
inactive: activation [1] -4.77% | Potency [2] | Potency [3] | Potency [4]

O=C(COc1ccc2ccccc2c1Br)Nc1cccnc1
inactive: activation [1] -15.8% | Potency [2] | Potency [3] | Potency [4]

O=c1[nH]c(=O)n([C@H]2CCCO2)cc1F
inactive: activation [1] -9.6% and 3.34% | Potency [2] | Potency [3] | Potency [4]

CC(C)c1nnc(-c2ccc(-c3ccccc3)nc2)n1-c1cccc2nonc12
inactive: activation [1] -5.73% | Potency [2] | Potency [3] | Potency [4]

COc1cc(Nc2nc3ccccc3nc2NS(=O)(=O)c2cccc(NC(=O)c3ccc(C)c(OC)c3)c2)cc(OC)c1
inactive: activation [1] 10% | Potency [2] | Potency [3] | Potency [4]

Cc1cc(C)c(S(=O)(=O)n2cc(C)cc2C)c(C)c1
inactive: activation [1] 5.73% | Potency [2] | Potency [3] | Potency [4]

COc1ccc2c(c1O[C@H]1CCNC1)CCC2
inactive: activation [1] -0.955% | Potency [2] | Potency [3] | Potency [4]

COc1cc(NC(=O)c2cc(C3CC3)on2)c(OC)cc1Cl
inactive: activation [1] -12.4% | Potency [2] | Potency [3] | Potency [4]

C#CCN(Cc1cc2c(=O)[nH]c(C)nc2cc1Br)c1ccc(C(=O)NCc2cccnc2)cc1
inactive: activation [1] -5.73% | Potency [2] | Potency [3] | Potency [4]

O=C(Nc1ccccc1Br)NC1CCN(c2ccc(C(F)(F)F)cn2)C1 (configuration not stated)
inactive: activation [1] 0.477% | Potency [2] | Potency [3] | Potency [4]

O=C(NC1CCN(CC(F)(F)F)CC1)c1ccc(-c2cccc(F)c2)nc1
inactive: activation [1] -16.7% | Potency [2] | Potency [3] | Potency [4]

O=C(NCc1ccc(F)cc1)C(=O)c1c[nH]c2ccccc12
inactive: activation [1] 5.73% | Potency [2] | Potency [3] | Potency [4]

CCNC(=O)c1noc(-c2cc(Cl)c(O)cc2O)c1-c1ccc(OC)cc1
inactive: activation [1] -6.68% | Potency [2] | Potency [3] | Potency [4]

OCC(Cc1ccccc1)Nc1nc(Oc2ccc3c(c2)CCC3)nc2c1ncn2Cc1ccc(-c2ccccc2)cc1 (configuration not stated)
inactive: activation [1] 6.21% | Potency [2] | Potency [3] | Potency [4]

CN(C)CCC[C@]1(c2ccc(F)cc2)OCc2cc(C#N)ccc21
inactive: activation [1] 0.477% | Potency [2] | Potency [3] | Potency [4]

CO[C@H]1C=CO[C@@]2(C)Oc3c(C)c(O)c4c(O)c(c5c(c4c3C2=O)NC2(CCN(CC(C)C)CC2)N=5)=NC(=O)C(C)=CC=C[C@H](C)[C@H](O)[C@@H](C)[C@@H](O)[C@@H](C)[C@H](OC(C)=O)[C@H]1C
inactive: activation [1] 0.549% | Potency [2] | Potency [3] | Potency [4]

COc1cccc(CNc2ccc(S(=O)(=O)Nc3nc4ccccc4s3)cc2)c1O
inactive: activation [1] -10.5% | Potency [2] | Potency [3] | Potency [4]

Cn1ncnc1COc1nn2c(-c3cc(F)ccc3F)nnc2cc1C(C)(C)C
inactive: activation [1] -11.9% | Potency [2] | Potency [3] | Potency [4]

Cc1nc(C)c(-c2ccc(C3CCC(CC(=O)O)CC3)cc2)nc1C(N)=O (configuration not stated)
inactive: activation [1] -13.4% | Potency [2] | Potency [3] | Potency [4]

O=C(c1cc2c(cc1F)OC(c1ccc(F)cc1)(c1ccc(Cl)cc1Cl)O2)N1CCOCC1 (configuration not stated)
inactive: activation [1] -4.3% | Potency [2] | Potency [3] | Potency [4]
